Data taken from PubChem BioAssay AID1159580 (chemical genetic matrix, 2015).
In all, about 5,500 compounds went through this assay and about 2,000 (36%) were called active. Not shown: some 18% with an inconclusive outcome. No stated cut-off is given here; in the data, active means normalized growth mostly below about 0.91 (no sharp cut-off); inconclusive means no clear call, values can overlap the other calls; inactive means mostly above about 0.92. The list shows a part of the results.

Test: chemical genetic growth profiling, strain panel (AID 1159580);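 further: tested at 20 µM; growth read once vehicle control cultures reached saturation at 30 °C; 1 = growth at the plate median or of vehicle wells; lower values mean less growth of the strain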
Conditions: growth OD
[1] = S. cerevisiae deletion strains, locus YGR078C, strain PAC10, hits give low values
[2] = S. cerevisiae deletion strains, locus YJR075W, strain HOC1, hits give low values
[3] = S. cerevisiae deletion strains, locus YMR307W, strain GAS1, hits give low values
[4] = S. cerevisiae deletion strains, locus YNL153C, strain GIM3, hits give low values
[5] = S. cerevisiae deletion strains, locus YPL055C, strain LGE1, hits give low values

Measured: normalized growth

C[C@H](N)CN1CCc2ccc(Br)cc21
inactive: S. cerevisiae deletion strains, locus YAL040C, strain CLN3, hits give low values 0.979 | S. cerevisiae deletion strains, locus YCL061C, strain MRC1 (second series), hits give low values 0.992 | S. cerevisiae deletion strains, locus YDR150W, strain NUM1, hits give low values 1 | S. cerevisiae deletion strains, locus YDR363W, strain ESC2, hits give low values 1.01 | S. cerevisiae deletion strains, locus YER002W, strain NOP16, hits give low values 0.992 | [1] 1.02 | [2] 1 | [3] 1 | [4] 0.997 | S. cerevisiae deletion strains, locus YNL175C, strain NOP13, hits give low values 1.01 | S. cerevisiae deletion strains, locus YNL197C, strain WHI3, hits give low values 1.02 | S. cerevisiae deletion strains, locus YNL224C, strain SQS1, hits give low values 1.01 | S. cerevisiae deletion strains, locus YOR083W, strain WHI5 (second series), hits give low values 1 | [5] 0.968

CCC(=O)c1ccc2c(c1)N(CC(C)N(C)C)c1ccccc1S2 (stereo unspecified)
inactive: S. cerevisiae deletion strains, locus YAL013W, strain DEP1, hits give low values 0.983 | S. cerevisiae deletion strains, locus YBR021W, strain FUR4, hits give low values 0.88 | S. cerevisiae deletion strains, locus YBR229C, strain ROT2, hits give low values 0.994 | S. cerevisiae deletion strains, locus YCL029C, strain bik1, hits give low values 1.02 | S. cerevisiae deletion strains, locus YDL035C, strain GPR1, hits give low values 0.979 | S. cerevisiae deletion strains, locus YDL074C, strain BRE1, hits give low values 0.95 | S. cerevisiae deletion strains, locus YDL101C, strain DUN1, hits give low values 0.986 | S. cerevisiae deletion strains, locus YDL134C, strain PPH21, hits give low values 0.96 | S. cerevisiae deletion strains, locus YDL185W, strain tfp1, hits give low values 0.995 | S. cerevisiae deletion strains, locus YDL192W, strain arf1, hits give low values 1.01 | S. cerevisiae deletion strains, locus YDR101C, strain arx1, hits give low values 1.01 | S. cerevisiae deletion strains, locus YDR162C, strain NBP2, hits give low values 0.988 | S. cerevisiae deletion strains, locus YDR318W, strain mcm21, hits give low values 0.994 | S. cerevisiae deletion strains, locus YDR388W, hits give low values 1 | S. cerevisiae deletion strains, locus YDR502C, strain sam2, hits give low values 0.986 | S. cerevisiae deletion strains, locus YEL061C, strain CIN8, hits give low values 0.998 | S. cerevisiae deletion strains, locus YER110C, hits give low values 1.02 | S. cerevisiae deletion strains, locus YER155C, strain BEM2, hits give low values 0.989 | S. cerevisiae deletion strains, locus YER167W, strain BCK2, hits give low values 0.998 | S. cerevisiae deletion strains, locus YGL078C, strain dbp3, hits give low values 1.01 | S. cerevisiae deletion strains, locus YGL086W, strain mad1, hits give low values 0.99 | S. cerevisiae deletion strains, locus YGL248W, strain PDE1, hits give low values 0.966 | [1] 0.992 | S. cerevisiae deletion strains, locus YGR135W, strain pre9, hits give low values 0.97 | S. cerevisiae deletion strains, locus YGR229C, strain SMI1, hits give low values 0.949 | S. cerevisiae deletion strains, locus YGR252W, strain gcn5, hits give low values 0.806 | S. cerevisiae deletion strains, locus YHR030C, strain SLT2, hits give low values 0.997 | S. cerevisiae deletion strains, locus YHR079C, strain IRE1 (second series), hits give low values 1.01 | S. cerevisiae deletion strains, locus YHR094C, strain hxt1, hits give low values 1.02 | S. cerevisiae deletion strains, locus YHR129C, strain ARP1, hits give low values 0.993 | S. cerevisiae deletion strains, locus YHR200W, strain rpn10, hits give low values 1 | S. cerevisiae deletion strains, locus YIL066C, strain RNR3, hits give low values 0.985 | S. cerevisiae deletion strains, locus YIL073C, strain SPO22, hits give low values 1.01 | S. cerevisiae deletion strains, locus YIL125W, strain kgd1, hits give low values 1.01 | S. cerevisiae deletion strains, locus YIR030C, strain dcg1, hits give low values 1.01 | S. cerevisiae deletion strains, locus YJL095W, strain BCK1, hits give low values 0.889 | S. cerevisiae deletion strains, locus YJL134W, strain LCB3, hits give low values 0.996 | S. cerevisiae deletion strains, locus YJL168C, strain set2, hits give low values 1 | S. cerevisiae deletion strains, locus YJL187C, strain SWE1 (second series), hits give low values 0.99 | S. cerevisiae deletion strains, locus YJR043C, strain POL32, hits give low values 0.96 | [2] 0.99 | S. cerevisiae deletion strains, locus YKL009W, strain mrt4, hits give low values 0.999 | S. cerevisiae deletion strains, locus YKL068W, hits give low values 0.999 | S. cerevisiae deletion strains, locus YKL085W, strain MDH1 (second series), hits give low values 0.999 | S. cerevisiae deletion strains, locus YKL085W, strain MDH1, hits give low values 0.999 | S. cerevisiae deletion strains, locus YKL190W, strain CNB1, hits give low values 0.99 | S. cerevisiae deletion strains, locus YKR001C, strain vps1, hits give low values 0.967 | S. cerevisiae deletion strains, locus YLR039C, strain RIC1, hits give low values 1.3 | S. cerevisiae deletion strains, locus YLR058C, strain SHM2, hits give low values 0.985 | S. cerevisiae deletion strains, locus YLR102C, strain apc9, hits give low values 1.02 | S. cerevisiae deletion strains, locus YLR262C, strain YPT6, hits give low values 1.35 | S. cerevisiae deletion strains, locus YLR268W, strain sec22, hits give low values 0.986 | S. cerevisiae deletion strains, locus YLR330W, strain CHS5, hits give low values 0.996 | S. cerevisiae deletion strains, locus YLR342W, strain FKS1 (second series), hits give low values 0.921 | S. cerevisiae deletion strains, locus YLR371W, strain rom2, hits give low values 1.03 | S. cerevisiae deletion strains, locus YLR418C, strain cdc73, hits give low values 0.9 | S. cerevisiae deletion strains, locus YML016C, strain PPZ1, hits give low values 0.994 | S. cerevisiae deletion strains, locus YML032C, strain rad52, hits give low values 0.982 | S. cerevisiae deletion strains, locus YML124C, strain tub3, hits give low values 1.01 | S. cerevisiae deletion strains, locus YMR078C, strain ctf18, hits give low values 1.01 | S. cerevisiae deletion strains, locus YMR223W, strain ubp8, hits give low values 0.963 | S. cerevisiae deletion strains, locus YMR263W, strain SAP30, hits give low values 0.973 | [3] 1.01 | S. cerevisiae deletion strains, locus YNL067W, strain RPL9B, hits give low values 0.99 | [4] 0.98 | S. cerevisiae deletion strains, locus YNL233W, strain BNI4, hits give low values 0.951 | S. cerevisiae deletion strains, locus YNL250W, strain rad50, hits give low values 1.01 | S. cerevisiae deletion strains, locus YNL271C, strain bni1, hits give low values 1.01 | S. cerevisiae deletion strains, locus YNL298W, strain CLA4, hits give low values 1.01 | S. cerevisiae deletion strains, locus YNL307C, strain MCK1, hits give low values 0.996 | S. cerevisiae deletion strains, locus YNR052C, strain pop2, hits give low values 1 | S. cerevisiae deletion strains, locus YOL006C, strain TOP1, hits give low values 0.852 | S. cerevisiae deletion strains, locus YOL012C, strain htz1 0.881 | S. cerevisiae deletion strains, locus YOL147C, strain pex11, hits give low values 1.01 | S. cerevisiae deletion strains, locus YOR061W, strain CKA2, hits give low values 0.999 | S. cerevisiae deletion strains, locus YOR069W, strain VPS5, hits give low values 0.996 | S. cerevisiae deletion strains, locus YOR136W, strain idh2, hits give low values 1 | S. cerevisiae deletion strains, locus YOR144C, strain elg1, hits give low values 1.01 | S. cerevisiae deletion strains, locus YOR184W, strain ser1, hits give low values 1.01 | S. cerevisiae deletion strains, locus YOR316C, strain cot1, hits give low values 1.02 | [5] 0.949 | S. cerevisiae deletion strains, locus YPR119W, strain clb2, hits give low values 1.01 | S. cerevisiae deletion strains, locus YPR141C, strain kar3, hits give low values 1.01 | S. cerevisiae deletion strains, locus YPR163C, strain tif3, hits give low values 1 | S. cerevisiae deletion strains, locus YPR167C, strain met16, hits give low values 1.02 | S. cerevisiae deletion strains, strain wtn01, hits give low values 0.99 | S. cerevisiae strains, strain wild type, hits give low values 0.991
